Screens deposited in PubChem BioAssay by several laboratories.
hcDAF-12 act – activators of H. contortus DAF-12 nuclear receptor | activation, % at 6.8 µM | HEK293 hcDAF-12 lit1-tk-luc reporter, luminescence; 0% DMSO, 100% Δ7-dafachronic acid | 370,000 tested, 1.4% active | AID 652067;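 active means activation above the mean of all tested compounds plus 3 SD, cut at about 5.5% in these data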;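 further: 100% = response to 3 µM Δ7-dafachronic acid high control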
Wnt act – Wnt/beta-catenin pathway activation. Wnt/beta-catenin reporter cell assay, activator, plate reader. activation, % at 9.35 µM. 300,000 tested, 1.2% active; in the data active means activation above about 30%, passing the limit was not always enough; inconclusive means no clear call, values can overlap the other calls;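 further: 0% = neutral control wells and 100% = positive control wells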
ssDAF-12 act – activators of S. stercoralis DAF-12 nuclear receptor. HEK293 ssDAF-12/GRIP1 lit1-tk-luc reporter, luminescence; % of 3 µM dafachronic acid response. activation, % at 6.8 µM. 370,000 tested, 1% active;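 active means activation above the mean over all tested compounds plus 3 SD, cut at about 0.9% in these data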;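 further: 0% = DMSO-only wells and 100% = 3 µM delta7-dafachronic acid wells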
DAX1 StAR inh – blocks DAX1 repression of SF-1 activated StAR promoter. HEK293T StAR-luciferase reporter, SF-1/DAX-1 repression relief. inhibition, % at 6.8 µM. 370,000 tested, 1.1% active. AID 652010;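 active means inhibition above the mean over all tested compounds plus 3 SD, cut at about 3.6% in these data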;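 further: 0% = DAX-1 cells with DMSO and 100% = cells lacking DAX-1 with DMSO; higher inhibition means more luminescence from relief of DAX-1 repression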
esBAF inh – inhibitors of esBAF chromatin remodeling in mouse ES cells; Bmi1-luciferase knock-in reporter, 24 h; 100% = twice the neutral-well signal; reporter increase, % at 12.5 µM; 350,000 tested, 2% active; in the data active means activation above about 40%; inconclusive means no clear call, values can overlap the other calls;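 further: 0% = median of the plate's neutral control wells and 100% = double that signal; a rise in the Bmi1 reporter signal indicates esBAF inhibition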
hgDAF-12 ag – hgDAF-12 agonism, primary luciferase screen; HEK293 GAL4-hgDAF12 UAS-luciferase reporter, agonist luminescence; normalized to butyrate control; AID 687014; activation, % at 6.8 µM; 370,000 tested, 1.8% active;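 active means activation above a cutoff set at the mean of all screened compounds plus 3 SD, cut at about 10% in these data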;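 further: 0% = DMSO wells and 100% = sodium butyrate wells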
* marks the source's active call; other numbers are inactive results; ? = inconclusive; . = no result given. An excerpt weighted towards active compounds, which were near 4.2% of everything screened.

SMILES	hcDAF-12 act	Wnt act	ssDAF-12 act	DAX1 StAR inh	esBAF inh	hgDAF-12 ag
COc1ccc(NC(=O)N/C=C/c2ccccc2)cc1	1	-2	-1	2	.	12*
C[C@H](CO)N1C[C@H](C)[C@@H](CN(C)CC2CCCCC2)OCc2cn(nn2)CCCC1=O	.	.	.	.	-2	.
CC(C)CN(CCCNC(=O)CN1C(=O)CSc2ccc(S(=O)(=O)N3CCOCC3)cc21)CC(C)C	-1	-1	0.9*	2	.	0
CC1=C(C(=O)OCc2ccccc2)C(c2ccc(Br)cc2)NC(=O)N1CCCCCC(=O)O (stereo not given)	4	46*	0	3	90*	9
Cc1noc(C)c1NC(=O)N[C@H]1CC[C@@H](CC(=O)NCCCN(C)C)O[C@@H]1CO	.	.	.	.	5	.
COc1cccc(CN2CCN(Cc3cccc(Oc4ccccc4)c3)CC2)c1OC	3	0	0	0	0	-1
CO[C@@H]1CN(C)C(=O)c2cc(NC(=O)c3cc(C)on3)ccc2OC[C@H](C)N(CC2CC2)C[C@@H]1C	.	.	.	.	-1	.
COc1ccc(OC)c(NC(=O)COC(=O)c2n[nH]c3ccccc23)c1	0	-4	-1	0	5	0
O=c1oc(-c2ccc([N+](=O)[O-])cc2)nc2ccccc12	0	10	-1	1	.	7
Cc1ccc(Cc2cnc(NC(=O)C3CCCO3)s2)cc1 (stereo not given)	4	.	1.0*	4	-3	13*
CCc1nnc(NC(=O)c2ccc(C)o2)s1	1	10	0	3	22	6
O=C(Nc1cccc(Cl)c1)c1csc(COCCO)n1	3	25	-1	3	47*	7
CCN(CC)C(=O)CSc1ncnc2sc(-c3ccccc3)cc12	-2	.	-1	-2	63*	2
NS(=O)(=O)c1ccc(NC(=O)c2cccc3cc4ccccc4nc23)cc1	-3	-5	0.9*	-3	.	1
CC(=O)Nc1ccc(S(=O)(=O)Nc2nc3ccccc3nc2Sc2nncn2C)cc1	0	14	-1	0	44*	5
O=C(O)c1cccc(N/N=C/c2cccnc2)c1	2	8	2.3*	2	.	6
COc1ccc(NC(=O)COc2ccc(C)nc2[N+](=O)[O-])cc1S(N)(=O)=O	0	-1	-2	-1	-7	2
CO[C@H]1CN(C)C(=O)c2cc(NC(=O)Nc3ccccc3)ccc2OC[C@H](C)N(C(C)=O)C[C@H]1C	.	.	.	.	-1	.
COc1ccccc1-n1cnc2sc(-c3ccccc3)cc2c1=O	-1	25	-1	1	.	-1
CCCSc1nnc(CSc2ncccn2)n1C	5.9*	0	-1	0	.	7
Cc1nnc(SCC(=O)NNC(=O)c2ccc(F)cc2)n1Cc1ccccc1	2	0	1.4*	0	2	1
NC(=O)c1c(NC(=O)c2ccc(F)cc2Cl)sc2c1CCC2	-1	10	-1	0	49*	8
COc1ccc(NC(=O)Nc2cccc3c2O[C@H](CN(C)C(=O)Nc2c(C)noc2C)[C@H](C)CN([C@H](C)CO)C3=O)cc1	.	.	.	.	2	.
CCCN1C[C@H](C)[C@@H](OC)CN(C)C(=O)c2cc(NC(=O)COC)ccc2OC[C@@H]1C	.	.	.	.	-3	.
Cc1c(Br)c(C(=O)N2CCc3ccccc32)nn1C	1	.	-1	2	.	10
SMILES	hcDAF-12 act	Wnt act	ssDAF-12 act	DAX1 StAR inh	esBAF inh	hgDAF-12 ag
CC(=O)N(C)C[C@@H]1Oc2ncc(C#CCC3CCCC3)cc2C(=O)N([C@@H](C)CO)C[C@H]1C	.	.	.	.	0	.
Cc1cc(C)n(-c2cc(C(C)(C)C)nc3c(-c4ccccc4)cnn23)n1	3	56*	0	3	.	11*
CN(C)CC(=O)N1CC[C@@H]2[C@@H](CO)N(C)c3ccc(Br)cc3[C@@H]21	.	.	.	.	-3	.
CCc1cc2c(=O)n(CC(C)C)cnc2s1	2	0	0	1	.	4
COc1ccc2cc(-c3[nH]ncc3CN3CCCCO3)ccc2c1	0	3	-1	1	56*	2
Cc1ccc(NC(=O)c2nnn(-c3ccc4c(c3)OCCO4)c2N)cc1	0	15	-1	1	70*	8
CCCc1cc(C(=O)NCCc2ccccc2)no1	4	29	-1	4	50*	11*
CC(C)(C)c1ccc(/C=N/Nc2cccc(C(=O)O)c2)cc1	4	-1	-1	4.0*	.	12*
CCCCN(C)C(=O)c1cc2cc3cc(OC)ccc3nc2o1	1	44*	-1	2	.	4
CCc1cc(C(=O)c2ccc(OC)cc2)c(N)s1	0	39*	0	-1	-2	0
CCC(C)NC(=O)c1cc(-c2ccc(OC)cc2)on1 (stereo not given)	3	.	-1	2	-11	11*
CC(C)NC(=O)Nc1ccc2c(c1)C(=O)N([C@@H](C)CO)C[C@@H](C)[C@@H](CN(C)Cc1ccccc1)O2	.	.	.	.	-5	.
Cc1cccnc1NC(=O)c1ccc(S(=O)(=O)N2CCCCCC2)cc1	0	-2	-1	0	.	1
C[C@H]1CN([C@@H](C)CO)C(=O)c2cc(NC(=O)NC3CCCCC3)ccc2O[C@H]1CN(C)S(=O)(=O)c1ccccc1	.	.	.	.	-2	.
Cc1cccc(NC(=O)NC(=O)c2ccccc2)n1	1	37*	-2	1	.	3
O=C(c1cc(COc2ccc(F)cc2Cl)on1)N1CCSCC1	2	20	-1	3	78*	5
CCOc1ccccc1Nc1nc(-c2sc(NC(=O)c3cccc(Cl)c3)nc2C)cs1	2	0	1	1	64*	4
COc1ccccc1C(=O)Nc1ccc2c(c1)C(=O)N(C)[C@@H]1CC[C@@H](CC(=O)NCc3ccc(Cl)c(Cl)c3)O[C@H]1CO2	.	.	.	.	-2	.
O=C(NC1CCCCCCC1)c1cc([N+](=O)[O-])ccc1Cl	0	1	-1	-1	-5	2
Clc1ccc(/C=C\c2nccc3c2[nH]c2ccccc23)cc1	5.7*	0	0	1	.	9
O=C1N/C(=N\S(=O)(=O)Cc2ccccc2)S/C1=C/c1cccc([N+](=O)[O-])c1	-1	1	-2	0	-1	0
CCn1c(O)c(/C=C2\C=Nc3ccccc32)sc1=Nc1ccccc1	-1	0	-1	1	67*	4
O=C(CCCOc1ccc(Cl)cc1Cl)Nc1ccccc1C(=O)O	2	?	-1	2	79*	3
COCCSc1nnc(NC(=O)c2ccc3c(c2)OCO3)s1	-1	47*	0	1	.	3
CC(OC(=O)C1=Cc2ccccc2OC1)C(=O)NC1CCCC1 (stereo not given)	0	0	-2	0	6	-2
COc1ccccc1CNC(=O)C1CCCN(c2cnccn2)C1 (stereo not given)	-1	0	0	-1	-10	-2
